Data: PubChem BioAssay (Tox21)
Several values for one entry are separate records, joined by “and”; a condition that tells them apart may be missing. Identical values can stand only once. Inconclusive results are not listed. Activity calls are given as the source filed them. Calls follow the shape of the full dose curve.

These molecules were tested against 5-hydroxytryptamine receptor 2A (Homo sapiens) (UniProt P28223) (assay: 5-hydroxytryptamine receptor 2A (HTR2A) small molecule antagonists, cell-based qHTS assay (AID 1963586; also: nearly all actives have a fitted effect of over 45% in size)). Conditions: HTR2A-CHO cells, DOI-induced calcium flux, fluorescence; series mostly up to 61.5 µM; activity, negative = inhibition: at the top concentration.
Sequence of 5-hydroxytryptamine receptor 2A (Homo sapiens) (P28223 whole entry, looked up): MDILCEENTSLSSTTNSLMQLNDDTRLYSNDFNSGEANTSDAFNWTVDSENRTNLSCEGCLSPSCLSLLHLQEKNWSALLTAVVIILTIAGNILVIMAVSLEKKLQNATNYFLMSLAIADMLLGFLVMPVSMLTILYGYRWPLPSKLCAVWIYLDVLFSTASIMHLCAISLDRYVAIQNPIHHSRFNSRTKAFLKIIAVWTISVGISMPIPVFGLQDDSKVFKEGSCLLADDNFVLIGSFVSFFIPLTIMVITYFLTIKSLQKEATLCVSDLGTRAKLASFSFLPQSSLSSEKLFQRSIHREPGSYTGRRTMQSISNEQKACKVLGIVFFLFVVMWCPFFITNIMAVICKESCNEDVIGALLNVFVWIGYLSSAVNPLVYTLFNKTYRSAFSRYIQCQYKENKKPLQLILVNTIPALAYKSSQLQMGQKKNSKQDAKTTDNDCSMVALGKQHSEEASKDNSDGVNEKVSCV
From the text: National Center for Advancing Translational Sciences [NCATS]
Division of Preclinical Innovation [DPI]
U.S. Environmental Protection Agency [EPA]
National Institutes of Environmental Health Sciences [NIEHS]
National Toxicology Program [NTP]
U.S. Food and Drug Administration [FDA]
The HTR2A receptor is a subtype of the 5-HT2 receptor that belongs to the serotonin receptor family and is a G protein-coupled receptor (GPCR). The HTR2A-CHO cell line stably expressing human 5-hydroxytryptamine receptor 2A (HTR2A) can be used for screening antagonists of interactions between 5-HT2 and its ligands. The HTR2A-CHO calcium flux assay is a homogeneous fluorescence-based assay for detecting the intracellular calcium level using FDSS kinetic plate reader system.
Tox21 Assay Protocol Summary:
HTR2A-CHO cells were dispensed at 2000 cells/3uL/well in 1536-well black-clear bottom plates using a Multidrop Dispenser. After the assay plates were incubated at a 37 C/5% CO2 incubator for 18 h, 3 uL of Dye Loading Buffer was transferred to the assay plate by a Flying Reagent Dispenser. The assay plates were incubated at 37 C for 1h. For antagonist mode, 23 nL of compounds dissolved in DMSO, positive controls or DMSO only was transferred to the assay plate by a pin tool. After 5 min incubation at room temperature, 1.5 uL of 4-Iodo-2,5-dimethoxy-alpha-methylbenzeneethanamine hydrochloride (DOI) at 4nM was added to each well. The fluorescence intensity in the plates was measured using FDSS 7000EX kinetic plate reader for 3 min at 1 sec intervals.
% is scaled to controls: 0 for no effect and ±100 for the full control effect; potency is read from the fitted curve at half-maximal effect.

Compound | Potency | activity, negative = inhibition
CCCCC/C=C/C=C/C=O | inactive | –
CC(C)CCCO | – | 17.9% (inactive)
O=S(=O)(O)c1cccc2ccccc12 | – | 2.18% (inactive)
S=C(NC1CCCCC1)NC1CCCCC1 | inactive | –
Nc1ccncc1N | – | 31% [at 28.5 µM] (inactive)
Oc1cc(O)c2c(c1)O[C@H](c1ccc(O)c(O)c1)[C@H](O)C2 | – | -1.91% [at 28.5 µM] (inactive)
O=Cc1ccc([N+](=O)[O-])cc1 | – | 4.55% (inactive)
C=CCOC(=O)CCCCCCCC | – | 15.5% (inactive)
N#CC1(O)CCCCC1 | – | -23% (inactive)
O=[N+]([O-])c1cncn1CCN1CCOCC1 | – | 74.7% [at 28.5 µM] (inactive)
C[CH2][Ge]([Cl])([CH2]C)[CH2]C | – | 1.18% (inactive)
Cc1cccc(Cl)c1 | – | 40.3% (inactive)
C=C1C[C@]23C[C@@]1(O)CC[C@H]2[C@@]12C=C[C@H](O)[C@@](C)(C(=O)O1)[C@H]2[C@@H]3C(=O)O | inactive | –
CCCCCCCCCCCCCCC(=O)O | – | -5.24% (inactive)
CC(C)CCCCCOC(=O)CS | 1.88 µM (active) | –
CCC(C)(O)CCC=C(C)C (stereo not given) | – | 39.9% (inactive)
CC(C)CCOC(=O)c1ccccc1 | – | 2.78% (inactive)
N[C@H](Cc1c[nH]c2ccccc12)C(=O)O | – | 0.162% (inactive)
NS(=O)(=O)c1ccc(NC(=O)CCC(=O)O)cc1 | – | 4.79% [at 28.5 µM] (inactive)
O=C(O)C[C@H](NC(=O)OCc1ccccc1)C(=O)O | – | 6.42% (inactive)

Compound | Potency | activity, negative = inhibition
CCCCCCCCCCCCCC[P+](CCCC)(CCCC)CCCC | 14.8 µM (active) and 18.8 µM (active) | –
Cn1c(=O)c2[nH]c(Br)nc2n(C)c1=O | – | 9.07% [at 28.5 µM] (inactive)
Oc1ccc2c(c1)OC[C@@H](N1CCC(O)(c3ccc(F)cc3)CC1)[C@H]2O | – | -4.64% [at 28.5 µM] (inactive)
O=c1cc(CO)occ1O | – | 0.192% [at 28.5 µM] (inactive)
CC(C=O)c1ccccc1 (stereo not given) | – | -1.95% (inactive)
CCc1ccc(C)nc1 | – | 0.004% (inactive)
COC(C)(C)CCO | – | 6.81% (inactive)
O=C(O)C(S)C(S)C(=O)O (stereo not given) | – | 14.1% [at 28.5 µM] (inactive)
Nc1cc([N+](=O)[O-])ccc1O | inactive | –
CC(C)c1cc2c(cc1S(=O)(=O)O)[C@@]1(C)CCC[C@@](C)(C(=O)O)[C@@H]1CC2 | – | 1.08% [at 28.5 µM] (inactive)
CCSC(=O)N(CC(C)C)CC(C)C | – | 4.02% (inactive)
CCCCC(CC)COC(=O)CCCCCCCC(=O)OCC(CC)CCCC (stereo not given) | inactive | –
CCOC(=O)c1ccc(C)cc1 | – | 0.758% (inactive)
O=S(=O)(O)C(F)(F)F | – | -7.13% (inactive)
CC(C)CCCCCCCCCCCCCCC(=O)O | – | -0.715% (inactive)
CCOc1ccc2c(c1)C(C)=CC(C)(C)N2 | inactive | –
CC1COc2ccccc2N1C(=O)C(Cl)Cl (stereo not given) | inactive | –
C1CCCNCCC1 | – | 1.93% (inactive)
CCOC(=O)C(C)Oc1ccc(Oc2cnc3cc(Cl)ccc3n2)cc1 (stereo not given) | – | -32.2% (inactive)
O=P(O)(OCc1ccccc1)OCc1ccccc1 | – | -5.83% (inactive)
